Screen size: about 50,000 compounds; about 800 (1.6%) showed an effect of 50% or more. The entries come from a sample that favours strong results as a whole.

The target of the assay is Bcl-2-like protein 10 (Homo sapiens) (UniProt Q9HD36). Briefly: Phenotype converters, Bcl-B/TR3 peptide binding displacement, primary biochemical FP (AID 1240).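 Note: 0% = Bcl-B with tracer peptide and DMSO and 100% = tracer peptide lacking Bcl-B.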 The note with it: GST-Bcl-B / FITC-TR3 peptide fluorescence polarization; stronger effect = higher value; compound at 3.75 mg/L.
Sequence of Bcl-2-like protein 10 (Homo sapiens) (Q9HD36 whole entry, looked up): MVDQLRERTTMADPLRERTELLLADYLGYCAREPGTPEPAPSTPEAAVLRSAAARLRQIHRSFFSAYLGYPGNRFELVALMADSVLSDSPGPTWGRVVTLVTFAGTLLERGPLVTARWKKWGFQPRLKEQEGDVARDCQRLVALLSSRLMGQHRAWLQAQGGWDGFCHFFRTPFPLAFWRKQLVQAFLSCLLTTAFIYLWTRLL
As to `O=C(NC1CCCCC1)c1ccc(Cl)c(Cl)c1`, the displacement stood at 3.3%.
Then `Cc1ccc(NS(=O)(=O)c2ccc([N+](=O)[O-])cc2)cc1`, with 15.1%.
Under `Cc1ccc(S(=O)(=O)/N=C(\c2ccccc2)N(C)C)cc1` stands 13.2%; under `Cc1ccc(-c2csc(/C(C#N)=C/c3ccsc3)n2)cc1`, -5.9%.
For `CCOC(=O)C1=C(c2ccccc2)N=c2s/c(=C\c3cccnc3)c(=O)n2C1c1cc(OC)ccc1OC` (stereo not drawn), the displacement was -3%.
Then `Cc1cc(/C=C2/C(=O)NC(=O)N(c3ccccc3)C2=O)c(C)n1-c1ccccc1`, with 30.8%; and `O=C(NCC1CCCO1)c1ccc(C2SCC(=O)N2Cc2ccccc2)cc1` (stereo not drawn), with -12.3%; and `CC(=O)Oc1ccc2c(C)c(C)c(=O)oc2c1`, with 6.4%.
As to `COc1ccccc1NC(=O)C(=O)NCC(C)C`, the displacement was found to be 9.1%.
With `Cc1ccc(C(=O)O)cc1-n1c(C)ccc1C`, the displacement is 83.2%.
For `COC(=O)c1c(N)sc(C)c1-c1ccc(C)cc1C`, the displacement was -10.6%.
As to `CN1C(=O)/C(=C\c2ccccc2OCCOc2ccc([N+](=O)[O-])cc2)SC1=S`, the displacement stood at 133%.
On to `COc1cc(C(=O)c2cc(Br)ccc2NC(=O)COc2ccc(C)cc2)cc(OC)c1OC`, for which the displacement was 17.2%.
Under `CCOC(=O)c1c(NC(=O)Cc2ccc(Cl)cc2)sc(C(=O)Nc2ccc(OC)cc2OC)c1C` stands 18.5%; under `Cc1ccc(/C=C2\SC(=Nc3ccc(F)cc3)NC2=O)o1`, 101%.
As for `CC(C)c1ccc(C2OC3(C(=O)c4ccccc4C3=O)C3C(=O)N(c4ccc(Cl)c(Cl)c4)C(=O)C23)cc1` (stereo not drawn), the displacement amounted to 4.5%.
Then `CC(=O)OC(c1c(F)c(F)c(F)c(F)c1F)c1c(F)c(F)c(F)c(F)c1F`, with 3%.
Then `Cc1nc(C)c(/C(O)=C/c2nc3ccccc3[nH]c2=O)s1`, with 61.6%.
Take `COc1ccc2c(c1)cc(C(=O)NN)n2C`: the displacement worked out at 67.4%.
Turning to `CCOC(=O)C1=C(O)/C(=C/c2cccc(O)c2)SC1=Nc1ccc([N+](=O)[O-])cc1`, the displacement was found to be -1.1%.
`O=c1oc2cc(O)c([N+](=O)[O-])cc2cc1-c1csc(-c2cc3ccccc3oc2=O)n1`: the displacement is -10%.
Then `COc1ccc(CN(C)C(=O)c2cccc(C(=O)N(C)Cc3ccc(OC)cc3)c2)cc1`, with 10.7%; and `CCOC(=O)C1=C(C)N=c2s/c(=C\c3ccc4c(c3)OCO4)c(=O)n2C1c1ccc(C)cc1` (stereo not drawn), with -7.1%.
On to `S=C1NC(c2ccccc2)=NCN1c1ccccc1`, for which the displacement was 1.8%.
On to `CCOC(=O)C1=C(C)N=c2s/c(=C\c3ccc(N(C)C)cc3)c(=O)n2C1c1ccc(OC)c(OC)c1` (stereo not drawn), for which the displacement came to -38.5%.
Regarding `COc1ccc(N2C(=O)/C(=C\c3ccc(OC)cc3OC)N=C2c2ccccc2)cc1`, the displacement worked out at 192%.
Take `CN(C)/C=C1\N=C(c2cccc(Br)c2)OC1=O`: the displacement is 0.8%.
Turning to `CCCOP(=O)(OCCC)C(Nc1ccc(Cl)cc1)c1ccc(Br)cc1` (stereo not drawn), the displacement was found to be 17.1%.
Under `O=C(Nc1ccc(Br)cc1)C1C(c2ccccc2)=C1c1ccccc1` stands -6.7%; under `CC(=O)N1C(=O)/C(=C\C(=O)c2ccc([N+](=O)[O-])cc2)c2ccccc21`, 0.8%.
Then `O=C1N/C(=N\N=C\c2ccccc2O)SC1Cc1ccc(Cl)cc1` (stereo not drawn), with 8.7%; and `CNc1ccc([N+](=O)[O-])cc1N/C=C1\CCc2ccccc2C1=O`, with 126%.
Take `COc1ccc(Cl)cc1/C=C(/C#N)C(=O)Nc1cccc(Br)c1`: the displacement is 14.8%.
Then `Cc1ccc(/C=C/C(=O)Nc2ccc([N+](=O)[O-])cc2)o1`, with 11.8%; and `CCOc1ccc(/C=C/C(=O)c2ccc(F)cc2)cc1`, with -0.4%.
On to `O=C(CCCN1C(=O)/C(=C\c2cccs2)SC1=S)Nc1ccccn1`, for which the displacement is 13.2%.
Under `O=C(Nc1ccccc1I)C1CC(=O)N(c2ccc(Br)cc2)C1` (stereo not drawn) stands -26%; under `Cc1ccc(/C=C2\CCC/C(=C\c3ccc(C)o3)C2=O)o1`, 15.2%; under `COc1ccc(/C=C2/SC(=Nc3ccc(O)cc3)NC2=O)cc1`, -15.9%.
Then `O=C1C(C=NCc2ccc(Cl)c(Cl)c2)=C(O)c2ccccc21`, with 2.5%; and `O=C(Nc1ccc2oc(-c3ccccc3)nc2c1)c1ccncc1`, with -3.2%.
Under `CCN1C(=O)c2cccc3c(NC(=O)c4ccc(S(=O)(=O)N(C)C)cc4)ccc1c23` stands 84.1%.
On to `COc1ccc(N2CC(C(=O)N/N=C/c3cccs3)CC2=O)cc1` (stereo not drawn), for which the displacement came to 65%.
For `CCN(CC)Cc1c(O)ccc2c(-c3ccccc3)cc(=O)oc12`, the displacement came to -8.3%.
Then `Cc1cc(C)c2oc(-c3ccc(NC(=O)c4cccc([N+](=O)[O-])c4C)cc3)nc2c1`, with -3.8%; and `COc1cc(/C=C(\C#N)c2nc3ccccc3[nH]2)ccc1OCC(=O)O`, with 43.5%.
Regarding `COc1cc(C(=O)Nc2nc3ccc4ccccc4c3s2)cc(OC)c1OC`, the displacement came out at 6.6%.
Then `CCn1c2ccccc2c2cc(NC(=O)Cc3ccc(OC)c(OC)c3)ccc21`, with -5.2%; and `CN1CCC(O)N1C(=O)c1ccccc1O` (stereo not drawn), with 12.7%; and `COc1ccc(N/C=C/C(=O)c2ccco2)cc1`, with 11.7%.
On to `CCOC(=O)c1csc(NC(=O)c2ccc(C(=O)c3ccccc3)cc2)n1`, for which the displacement is -24.4%.
For the molecule `O=c1c2c(nc3cc(-c4cccs4)[nH]n13)CCCC2`, the displacement worked out at 20.5%.
Then `O=C(NC12CC3CC(CC(C3)C1)C2)c1ccc(Cl)c(Cl)c1`, with 6.9%.
With `CCOC(=O)C1=C(O)CSC1=Nc1ccc(Cl)cc1`, the displacement is -6.7%.
Then `C=CCN1C(=O)/C(=C\c2ccco2)C(C(=O)OC)=C1C`, with 65.4%; and `Cc1cc(C=C2C(=O)NC(=O)NC2=O)c(C)n1-c1ccc(F)cc1`, with 4.7%; and `NC(=O)c1ccccc1N=Cc1cc(Cl)cc(Cl)c1O`, with -7.2%.
Under `O=c1[nH]c(-c2ccc(-c3ccc(F)cc3)o2)nc2sc3c(c12)CCCC3` stands -13.3%; under `O=C(O)c1ccc(-c2ccc(OC(F)(F)F)cc2)o1`, -7.6%.
For `CC(=O)c1cc2c(N)c(C(=O)c3ccc(Br)cc3)sc2nc1C`, the displacement was 10.1%.
With `Cc1nc(C)c(/C(O)=C/c2nc3ccccc3[nH]c2=O)o1`, the displacement came to -8.5%.
As for `COc1ccccc1/C=C1/SC(=S)N(Cc2ccccc2)C1=O`, the displacement stood at 16.7%.
Under `NC(=O)c1ccccc1NC(=O)c1ccc(I)cc1` stands 7.7%.
For the molecule `O=C1/C(=C/c2ccc(Br)cc2)SC(=S)N1Cc1ccco1`, the displacement was found to be 104%.
Under `O=C1CCCc2oc3ccc(NS(=O)(=O)c4ccccc4)cc3c21` stands 2.5%.
For `CCOc1ccc(C(=O)Nc2ccc3oc(-c4ccccc4Br)nc3c2)cc1`, the displacement amounted to 14%.
Then `O=C(/C=C/c1cccc([N+](=O)[O-])c1)Nc1ccc(-c2nc3ncccc3o2)cc1`, with 45.3%; and `CN1CCN(C(=O)c2cnn3c(C(F)(F)F)cc(-c4ccco4)nc23)CC1`, with 6.4%.
Under `O=C(Nc1ccc(Br)cc1)c1ccccc1C(F)(F)F` stands 23.2%.
Under `COc1cc(/C=N/NC(N)=O)ccc1OCC(=O)N1CCCCC1` stands -4.4%.
`CC(=O)N/C(=C\c1ccccc1)C(=O)NC(CC(C)C)C(=O)O` (stereo not drawn): the displacement was found to be -2.1%.
Then `C=CCc1ccccc1OCCOc1cccc(/C=c2\sc3nc4ccccc4n3c2=O)c1`, with 13.4%; and `CCCCOc1ccc(/C=C2\SC(=S)N(CCC(=O)OC)C2=O)cc1OC`, with 54.1%; and `COc1ccc2c(c1)OCC/C2=N\OC(=O)c1ccccc1OC`, with -7.8%.
For `COc1ccc(-c2cc(CC(=O)c3ccccc3)cc(-c3ccc(OC)cc3)n2)cc1`, the displacement is 7.7%.
With `Cc1ccc(S(=O)(=O)NN2C(=O)/C(=C/c3ccc(F)cc3)SC2=S)cc1`, the displacement turned out to be 2%.
Then `O=C(c1ccco1)N(C(=O)c1ccco1)c1cc(C(F)(F)F)ccc1Cl`, with -3.3%; and `Cc1csc(-c2cc3ccc(O)c(CN4CC5(C)CC4CC(C)(C)C5)c3oc2=O)n1` (stereo not drawn), with 138%; and `CCN(CC)c1ccc(/C=N/NS(C)(=O)=O)cc1`, with 7.3%.
Then `Cc1cccc(C(=O)Nc2ccc3oc(-c4ccc(N(C)C)cc4)nc3c2)c1`, with 35.7%; and `COC1C(C)=CC(=O)N1Cc1ccccc1` (stereo not drawn), with 4.4%; and `COc1ccc(Cl)cc1/C=C1/C(=O)NN(c2cccc(Br)c2)C1=O`, with -1.3%.
Under `COC(=O)C1=C(C)N(c2cc(C)cc(C)c2)/C(=C/c2ccco2)C1=O` stands 99.6%; under `COc1ccc(OC)c(/C=C2/SC(=O)N(CNc3ccc(Br)cc3C)C2=O)c1`, 90.9%; under `CS(=O)(=O)N(Cc1ccc(Cl)cc1)c1ccc(C(=O)NCc2ccco2)cc1`, -14.6%.
As for `COc1cccc(OCCn2cc(/C=C3/SC(=S)NC3=O)c3ccccc32)c1`, the displacement was found to be -15.1%.
As to `CCN(CC)CCNc1nc2nonc2nc1NCCN(CC)CC`, the displacement was -0.5%.
Under `CN1CCN(Cc2c(O)ccc3c(=O)c(-c4ccccc4)coc23)CC1` stands -1.7%.
Under `O=c1c2ccccc2nc(/C=C/c2ccc3c(c2)OCO3)n1-c1cccc2ccccc12` stands 78.1%.
Then `O=C(Nc1ccc2nc(SCCOc3ccccc3)sc2c1)c1ccccc1Cl`, with -3.4%.
For `CC(=O)NC1=NC(=O)/C(=C\c2sccc2C)S1`, the displacement was found to be 98.2%.
Then `Cc1ccc2[nH]c(O)c(N=NC(=O)c3cc4ccccc4nc3C)c2c1`, with 5.5%; and `O=C(Nc1cccc(-c2nc3ccccc3s2)c1)c1ccc(-c2ccc([N+](=O)[O-])cc2)o1`, with 70%.
`CCOC(=O)c1ccc(-c2ccc(/C=C3/C(=O)NN(c4cccc(Cl)c4)C3=O)o2)cc1`: the displacement was -1.9%.
Then `Cc1ccc(C(=O)O)cc1N1C(=O)c2ccccc2C1=O`, with 7%; and `Cc1cc(=O)n2cc(Br)ccc2n1`, with 0.1%.
Take `Cc1cccc(NC(=O)c2ccc(-c3ccc(C)c(Cl)c3)o2)c1`: the displacement was 69.8%.
Turning to `O=C(N=Nc1c(O)[nH]c2ccc(Br)cc12)c1ccc([N+](=O)[O-])cc1`, the displacement amounted to 6.8%.
Then `C=CCc1ccccc1OCCn1cc(/C=C2/SC(=S)NC2=O)c2ccccc21`, with 5.8%; and `COc1ccc(C(=O)N=Nc2c(O)[nH]c3c(C)cc(Br)cc23)cc1`, with 3%.
Then `COc1ccc(C(=O)/C=C\Nc2ccc(Cl)cn2)cc1`, with -23.9%; and `CSc1ccc(-c2ncnn2-c2cccc(Cl)c2)cc1`, with -4.7%; and `COc1ccc(Br)cc1/C=C/C(=O)Nc1ccc(-c2nc3ncccc3o2)cc1`, with -4.5%.

The values above are taken from PubChem BioAssay AID1240 (Sanford-Burnham Center for Chemical Genomics, 2008).
